The list is not random: actives were taken first. Their share in the collection is about 1.5%.
TLR4-MyD88 BLA = blocks binding of human TLR4 to MyD88 | O00206+Q99836 | HeLa CL3-4 TLR4/MyD88 BLA complementation, FRET ratio | inhibition, % at 8.4 µM | 200,000 tested, 0.18% active; in the data active = inhibition above about 25%;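 note: 0% = vehicle and 100% = reference inhibitor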
NOD2-RIPK2 inh = inhibitors of human NOD2-RIPK2 interaction; CHO BLA complementation NOD2-RIPK2, CCF4 ratio; O43353; inhibition, % at 4.98 µM; 360,000 tested, 0.38% active; in the data active = inhibition above about 21%;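 note: 0% = vehicle only and 100% = reference blocker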
TLR9-MyD88 inh = TLR9-MyD88 interaction inhibition; CHO BLA complementation TLR9-MyD88, CCF4 FRET ratio; inhibition, % at 4.98 µM; 340,000 tested, 0.21% active;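 active = inhibition above the mean over all tested compounds plus 3 SD, cut at about 21% in these data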;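 note: 0% = DMSO only wells and 100% = clavulanate BLA inhibitor control wells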
Myeloid diff 2 = promotes myeloid progenitor differentiation. ER-HoxA9 myeloid progenitors, lysozyme-GFP differentiation, flow cytometry. calls only at 10 µM. 360,000 tested, 1% active;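 active = normalized GFP-positive differentiation at or above the plate's own cutoff, the solvent-only control mean plus 3 SD; inconclusive = no clear call, values can overlap the other calls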;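 note: cells exposed to compound for four days before flow analysis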
TLR9-MyD88 cf = TLR9-MyD88 interaction inhibition, confirmation; shares compounds with TLR9-MyD88 inh; CHO TLR9/MyD88 BLA complementation, CCF4 FRET ratio; inhibition, % at 4.98 µM; 680 tested, 51% active;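 active = mean inhibition across three repeats above about 21% taken from the earlier screen, limit read from the data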;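 note: blue over green emission ratio reports constitutive TLR9 MyD88 association via BLA complementation; 0% = DMSO vehicle wells and 100% = clavulanate BLA inhibitor wells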
Target sequence (Q9NR96 whole entry, looked up): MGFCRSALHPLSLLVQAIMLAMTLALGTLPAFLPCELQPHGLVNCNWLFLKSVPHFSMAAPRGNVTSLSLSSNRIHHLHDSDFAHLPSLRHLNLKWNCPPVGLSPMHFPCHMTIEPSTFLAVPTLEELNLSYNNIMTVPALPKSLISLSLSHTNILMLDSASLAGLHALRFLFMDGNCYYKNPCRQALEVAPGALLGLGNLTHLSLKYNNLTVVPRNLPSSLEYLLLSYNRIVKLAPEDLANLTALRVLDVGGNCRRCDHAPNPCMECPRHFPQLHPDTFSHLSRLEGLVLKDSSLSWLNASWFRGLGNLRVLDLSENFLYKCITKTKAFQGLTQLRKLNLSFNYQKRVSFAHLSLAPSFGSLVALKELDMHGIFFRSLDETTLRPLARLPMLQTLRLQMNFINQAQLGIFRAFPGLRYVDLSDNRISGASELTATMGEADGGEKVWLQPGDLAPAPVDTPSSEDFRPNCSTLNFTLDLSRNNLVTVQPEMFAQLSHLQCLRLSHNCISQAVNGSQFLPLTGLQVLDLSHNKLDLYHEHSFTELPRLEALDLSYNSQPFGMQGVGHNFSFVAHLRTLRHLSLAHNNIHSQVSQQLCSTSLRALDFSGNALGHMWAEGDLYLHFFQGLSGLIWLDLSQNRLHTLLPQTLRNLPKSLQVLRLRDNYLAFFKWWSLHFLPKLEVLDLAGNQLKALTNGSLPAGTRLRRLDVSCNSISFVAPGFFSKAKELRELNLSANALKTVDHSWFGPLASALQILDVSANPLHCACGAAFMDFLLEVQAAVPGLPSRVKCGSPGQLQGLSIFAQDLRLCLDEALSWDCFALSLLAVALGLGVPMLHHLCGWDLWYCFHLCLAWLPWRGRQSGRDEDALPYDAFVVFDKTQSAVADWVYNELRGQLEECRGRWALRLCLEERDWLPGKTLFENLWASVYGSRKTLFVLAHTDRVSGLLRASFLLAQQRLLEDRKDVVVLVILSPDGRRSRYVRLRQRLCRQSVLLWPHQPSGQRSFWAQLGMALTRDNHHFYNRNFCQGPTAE
BLA nonselective = non-selective beta-lactamase inhibitors in TLR9-MyD88 counter-screen. AID 540251. inhibition, % at 4.98 µM. shares compounds with TLR9-MyD88 inh. 680 tested, 7% active. CHO-BLA cells, CCF4 FRET ratio, BLA reporter;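 active = mean inhibition above a 50% cutoff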;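 note: counterscreen of TLR9-MyD88 hits on CMV-driven BLA in CHO-K1 cells; 0% = DMSO alone and 100% = clavulanate blocking BLA; higher means less blue over green ratio so more BLA blockade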
TLR9 CHO cytotox = counter-screen for TLR9-MyD88 inhibitors: cytotoxicity in CHO cells | shares compounds with TLR9-MyD88 inh | 680 tested, 39% active | luminescence | inhibition, % at 4.98 µM; in the data active = inhibition above about 11%
Starred values were filed as active, the others as inactive; i = inactive; ? = inconclusive; nt = no result shown; + = active, no number.

SMILES | TLR4-MyD88 BLA | NOD2-RIPK2 inh | TLR9-MyD88 inh | Myeloid diff 2 | TLR9-MyD88 cf | BLA nonselective | TLR9 CHO cytotox
COc1ccc(C(=O)/C=C/c2ccc(O)cc2)c2c1CC(O)C(C)(C)O2 (stereo not given) | nt | 3 | 23* | i | 6 | 5 | 5
COc1ccc(C(=O)C2CCCN(Cc3ccc4nonc4c3)C2)cc1F (stereo not given) | 4 | 3 | 5 | i | nt | nt | nt
O=C1NC[C@H](Cc2ccccc2)N(C[C@@H]2CCCN2C[C@H](Cc2ccccc2)N2C[C@H](Cc3ccccc3)N(CCc3ccccc3)C(=O)C2=O)C1=O | nt | -1 | nt | i | nt | nt | nt
COc1ccccc1C(=O)Nc1onc(C)c1C#N | 7 | -6 | 22* | i | -1 | -2 | -2
CC(C)(C)C(=O)NC(=S)NNC(=O)c1sc2ccccc2c1Cl | -11 | -14 | 30* | i | 9 | 25 | 47*
CCCCCCCCC(c1nc2ccccc2[nH]1)N1CCN=C1c1cc2ccccc2[nH]1 (stereo not given) | nt | 4 | nt | i | nt | nt | nt
CCN1C(=O)/C(=C2/Sc3ccc(OC)cc3N2C)SC1=Nc1ccc(OC)cc1 | -2 | 0 | -3 | i | nt | nt | nt
CS(=O)(=O)Nc1nc2n(n1)C(c1ccccc1)C=C(c1ccc(Br)cc1)N2 (stereo not given) | 17 | 47* | 37* | i | 8 | 9 | 2
COC(=O)c1sc(NC(=O)OCc2ccccc2)nc1CCNC(=O)OC(C)(C)C | nt | -6 | nt | i | nt | nt | nt
c1ccc(-c2cnn3c(-c4ccccc4)c(-c4ccccc4)nc3n2)cc1 | 13 | 9 | 23* | + | 60* | 58* | -3
CCOC(=O)CNC(=O)CSc1nc(-c2ccc(OC)cc2)ns1 | 2 | -1 | 22* | i | 1 | -2 | 5
COc1ccc(/C=C/C(=O)c2c(O)cc(C)oc2=O)c(OC)c1 | 9 | -4 | 12 | i | nt | nt | nt
COc1cc(NC(=O)c2ccc(Br)cc2)ccc1NC(=O)c1cc2ccccc2o1 | nt | -7 | -4 | i | nt | nt | nt
N#Cc1ccc(-c2cccnc2)nc1SCC(=O)c1ccccc1 | nt | 14 | 21* | + | 9 | 9 | 10
CCN(C(=O)COC(=O)c1cccc(S(=O)(=O)NCc2ccccc2)c1)c1ccccc1 | nt | 19 | 22* | i | 5 | 9 | 3
O=C(NCc1cc(Cl)cc(Cl)c1)c1ccc2sc([C@H]3C[C@H](O)[C@@H](CO)O3)nc2c1 | nt | -8 | nt | i | nt | nt | nt
O=C(CN1CCN(S(=O)(=O)c2cc(C(F)(F)F)ccc2Cl)CC1)N1CCc2ccccc2C1 | nt | 4 | 1 | i | nt | nt | nt
COc1cccc(-c2cc(NC=O)c3ncc(-c4ccc(OC)c(OC)c4)n3c2)c1 | nt | -1 | nt | nt | nt | nt | nt
CCOC(=O)C1Nc2ccc(C(F)(F)F)cc2C2c3ccccc3CC12 (stereo not given) | nt | -2 | -7 | i | nt | nt | nt
COc1ccc(/C=C/C(=O)NC(C)(C)C)cc1S(=O)(=O)N1CCOCC1 | -7 | -3 | -11 | i | nt | nt | nt
O=C1c2ccccc2NC(c2ccc(-c3cccc([N+](=O)[O-])c3)o2)N1O (stereo not given) | 2 | 3 | 22* | i | 8 | 7 | 43*
CSCCC(C(=O)OCC(=O)c1ccc(C)c(C)c1)N1C(=O)c2cc(Cl)c(Cl)cc2C1=O (stereo not given) | -11 | -8 | 22* | i | -1 | -3 | 2
CN(C)/C=C1\C=C2C(=O)c3ccccc3N2C1=O | nt | 1 | 23* | + | 7 | 8 | -1
CCCC(=O)NC(NC(=S)Nc1c(C)n(C)n(-c2ccccc2)c1=O)C(Cl)(Cl)Cl (stereo not given) | 8 | -2 | -2 | i | nt | nt | nt
COC(=O)[C@H]1[C@H]2C[C@@H]3c4[nH]c5cc(OC)ccc5c4CCN3C[C@H]2C[C@@H](OC(=O)/C=C/c2cc(OC)c(OC)c(OC)c2)[C@@H]1OC | nt | -14 | -2 | i | nt | nt | nt
SMILES | TLR4-MyD88 BLA | NOD2-RIPK2 inh | TLR9-MyD88 inh | Myeloid diff 2 | TLR9-MyD88 cf | BLA nonselective | TLR9 CHO cytotox
COc1ccc(CNC(=O)C[C@@H]2C=C[C@@H](NS(=O)(=O)c3cccc(OC)c3)[C@@H](CO)O2)cc1 | nt | -4 | nt | i | nt | nt | nt
O=S1(=O)CC(N2CCCCC2)CN1C1CCCCC1 (stereo not given) | nt | 1 | nt | i | nt | nt | nt
COC(=O)[C@]12CCCCC=C1N(Cc1cccc3ccccc13)C(=O)[C@H](CC(=O)NCCC(C)C)C2 | nt | -9 | nt | i | nt | nt | nt
Cc1ccc(C)c(S(=O)(=O)N2CCN(CC(=O)N3CCc4ccccc4C3)CC2)c1 | -6 | -10 | 36* | i | -2 | 3 | 0
CN1CCN(C(=O)CSc2nc(-c3cccs3)cc(-c3cccs3)c2C#N)CC1 | -10 | 18 | 24* | + | 21 | 19 | 5
COc1cccc(C2=CC(c3ccc(OC)c(OC)c3OC)n3nnnc3N2)c1 (stereo not given) | 1 | 15 | 22* | i | 3 | 4 | 3
CC(C)n1cc(CN2CCCC(C(=O)Nc3cccc(-c4cc5ccccc5[nH]4)c3)C2)cn1 (stereo not given) | nt | 5 | 23* | ? | 6 | -1 | 7
Cc1ccc(NC(=O)c2cccc(C(F)(F)F)c2)cc1NC(=O)c1[nH]cnc1C(N)=O | nt | -6 | 28* | i | 2 | 5 | -3
CCOC(=O)C1CCN(S(=O)(=O)c2c(C(=O)N3CCCCC3)c(C)n(C)c2C)CC1 | nt | -1 | 0 | i | nt | nt | nt
COc1ccc(NC(=O)c2cnn(-c3ccccc3)c2C)cc1 | nt | -1 | 0 | i | nt | nt | nt
CCn1cc(/C=C(\NC(=O)c2ccccc2F)C(=O)N2CCN(C)CC2)c2ccccc21 | nt | -6 | -1 | i | nt | nt | nt
O=S(=O)(c1ccccc1)c1nc(Nc2cccc(O)c2)sc1Cl | -8 | 7 | 21* | i | -1 | -3 | -1
C#CCOCCOCCOCCNc1nc(N2CCN(C(=O)CCCCCCCCCCNC(=O)[C@H](CCCCN)n3cc(C[C@@H](C)CC)nn3)CC2)nc(N2CCN(C(=O)CCCCCCCCCCNC(=O)[C@H](CCCCN)n3cc(C[C@@H](C)CC)nn3)CC2)n1 | nt | 35* | 52* | + | 29* | 17 | 43*
O=C1C(Cl)=C(NCCc2ccccc2)C(=O)c2ccccc21 | nt | 1 | 21* | i | 50* | 5 | 98*
CCCCN(C(=O)CSc1nnc(-c2ccccc2)n1C)c1c(N)n(Cc2ccccc2)c(=O)[nH]c1=O | 0 | 2 | 21* | i | -1 | -1 | 1
Nc1nnnn1/N=C/c1cc(Cl)cc(Cl)c1O | nt | 6 | 23* | i | 24* | 28 | -4
Cc1nnc(Sc2cc(NCCO)c([N+](=O)[O-])c3nonc23)s1 | 2 | 10 | 21* | i | 23* | 3 | 98*
Cc1ccc(NC(=O)C2(C)CCN2C(=O)CC(c2ccccc2)c2ccccc2)cc1 (stereo not given) | nt | -2 | nt | i | nt | nt | nt
Cc1oc(-c2cc(F)ccc2F)nc1CN1CCN(c2cnccn2)CC1 | -2 | 1 | 22* | i | -2 | -3 | 2
